# Only some compounds are listed: those with a hit (about 12% of all), similar ones and a draw of the others.
# RORg inh = inhibitors of mouse ROR gamma transcriptional activity. P51450. Drosophila S2 Gal4-RORgamma UAS-luciferase reporter, 20 h. Potency, µM (top dose mostly 53.6 µM), most hits filed as inhibitors. actives 5.4% (n = 310,000). AID 2551; also: nearly all actives have a fitted effect of over 60% in size
#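 Luminescence from a UAS-regulated Photinus luciferase reporter in stably transfected Drosophila Schneider cells is measured; decreased signal marks ROR gamma inhibition. Fusion expression is induced by 700 uM copper sulfate for 20 hr.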
# PLK1 PBD block = PLK1 (human) polo-box domain binding inhibition; P53350; Plk1 PBD binding of FITC phosphopeptide, fluorescence polarization; Potency, µM, actives largely listed as inhibitors; actives 2.8% (n = 360,000); also: series mostly up to about 57 µM; nearly all actives have a fitted effect of over 65% in size
# Target sequence (P53350 whole entry, looked up, the tested form may be a part): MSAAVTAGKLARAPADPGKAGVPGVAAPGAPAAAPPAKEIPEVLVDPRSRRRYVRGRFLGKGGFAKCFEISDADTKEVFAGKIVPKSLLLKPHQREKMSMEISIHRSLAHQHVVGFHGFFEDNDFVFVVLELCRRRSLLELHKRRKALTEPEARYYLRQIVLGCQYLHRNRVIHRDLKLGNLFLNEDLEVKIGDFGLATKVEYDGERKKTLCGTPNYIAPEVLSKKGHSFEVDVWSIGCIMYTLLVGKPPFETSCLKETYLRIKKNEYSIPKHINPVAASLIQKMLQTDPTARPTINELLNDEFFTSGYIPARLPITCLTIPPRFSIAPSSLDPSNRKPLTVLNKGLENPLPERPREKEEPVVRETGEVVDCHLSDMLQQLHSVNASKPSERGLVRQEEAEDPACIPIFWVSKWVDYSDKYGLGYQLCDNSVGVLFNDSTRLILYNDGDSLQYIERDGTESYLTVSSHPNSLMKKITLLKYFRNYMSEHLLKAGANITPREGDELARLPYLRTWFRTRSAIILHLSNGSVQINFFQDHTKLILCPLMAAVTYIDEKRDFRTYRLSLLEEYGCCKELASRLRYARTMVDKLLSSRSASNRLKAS
# ALDH1A1 block = blocks purified human ALDH1A1 activity; Purified ALDH1A1, NADH fluorescence, propionaldehyde substrate; Potency, µM (doses to about 75.3 µM), most hits filed as inhibitors; AID 1030; actives 7.3% (n = 220,000); active = well fitted inhibition curve with a large enough effect, not every such curve was filed as active; inconclusive = small, poorly fitted or top-dose-only effect, or another doubt; inactive = no such curve, though single readings can be large or run the other way
# Sfp inh = inhibitors of Bacillus subtilis Sfp phosphopantetheinyl transferase | Q9F4F7 | Biochemical Sfp PPTase activity, qHTS | Potency, µM, actives largely listed as inhibitors | actives 3.5% (n = 310,000) | AID 1490;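 also: the enzyme is Sfp with the accession as filed and its product quenches rhodamine fluorescence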
#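 After 15 min at room temperature with compound, 15 nM Sfp received 5 uM rhodamine-CoA plus 12.5 uM BHQ-2-ybbR (50 mM Hepes pH 7.6, 10 mM MgCl2). Rate came from the fluorescence difference over 30 min, ex 525/em 598 nm.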
# Gal4-VP16 FLuc = inhibits Gal4-VP16 luciferase reporter, ROR gamma counter-screen | Drosophila S2 Gal4-VP16 UAS-luciferase, luminescence, 20 h | Potency, µM (doses to about 53.6 µM), actives largely listed as inhibitors | actives 3.5% (n = 310,000);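 also: Gal4-VP16 expression switched on by copper sulfate through the metallothionein promoter; nearly all actives have a fitted effect of over 50% in size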
# Numbers stand for hits; – = inactive; ? = inconclusive; · = not tested or not shown; [ ] = remark or other dose. Unless noted, calls follow the shape of the dose curve; as a rule, active = well fitted curve in the direction sought with a large enough effect; inconclusive = small, poorly fitted or top-dose-only effect, or another doubt; inactive = no such curve, though single readings can be large; an effect the other way counts as inactive or inconclusive.
SMILES,RORg inh,PLK1 PBD block,ALDH1A1 block,Sfp inh,Gal4-VP16 FLuc
CCOc1ccc(NC2=CC(=O)CC(c3ccco3)C2)cc1 (stereo not drawn),?,–,–,–,–
CCOC(=O)c1c(CSC(=N)N)n(-c2ccc(C)cc2)c2cc(Br)c(OC(C)=O)cc12,?,–,–,45µM,?
N#Cc1c(Nc2ccccc2C(F)(F)F)s[nH]c1=O,14µM,27µM,·,3.5µM,11µM
Cc1cccc(NC(=S)NCCCN2CCOCC2)c1,–,–,–,–,–
CCOc1ccccc1Nc1nc2ccccc2n1C(C)C,10µM,–,–,–,–
O=C(Nc1ccc2ccccc2c1)[C@H]1C[C@@H]1[C@H](NP(=O)(c1ccccc1)c1ccccc1)c1ccccc1,–,·,–,–,–
Cc1ccc(-n2c(O)c(C=Nc3ccccc3-c3n[nH]c(=S)[nH]c3=O)c3ccccc3c2=O)cc1C,–,30µM,3.5µM,–,–
CO/C=C\C=C/c1nnn(-c2ccc(Cl)cc2)n1,–,?,25.1µM,4.47µM,?
COc1ccccc1NC(=O)NCc1ccccc1F,–,34µM,–,–,–
O=C(Nc1ncc([N+](=O)[O-])s1)c1ccc2c(c1)OCO2,1.8µM,?,·,?,2.5µM
CCC(=Nc1ccc(N)cc1)C1=C(O)C(C(=O)OC)C(C)(C)CC1=O (stereo not drawn),–,–,–,45µM,–
CCN(CC)C(=O)CSC1=Nc2ccccc2C2=NC(Cc3c[nH]c4ccccc34)C(=O)N12 (stereo not drawn),–,–,–,50µM,–
Cc1c(NC(=S)NNC(=O)CCC(=O)O)c(=O)n(-c2ccccc2)n1C,–,–,·,45µM,–
Cc1cccc(NC(=O)/C(C#N)=C/c2ccc(Cl)cc2)n1,–,–,·,–,–
CCCCNc1nc(C)nc2c1nc(-c1ccccc1)n2CC(C)(C)CN(C)C,–,·,?,–,–
COC(=O)C1=C[C@@H](C(=O)OC)C2C3=C(C(=O)[C@]2(C)NC(=O)c2ccccc2)[C@H](C)[C@@H]2C(=O)N(C)C(=O)[C@@H]2[C@@H]3C1 (stereo partly drawn),–,·,·,–,–
CC(C)(C)NC[C@H](O)CSc1nc(-c2ccc(C(N)=O)s2)cs1,–,·,·,–,–
CCc1ccc(C(=O)Nc2nc(C)cs2)s1,7.08µM,–,·,–,11.2µM
Cc1ccc(S(=O)(=O)N(C)C[C@@H]2OCc3cnnn3CCCC(=O)N([C@@H](C)CO)C[C@H]2C)cc1,·,–,·,·,·
CCN1CCc2nc(NC(=O)c3ccccc3)sc2C1,14µM,–,–,–,11µM
CCC(=O)NC(=S)Nc1ccc(-c2nc3ccccc3s2)cc1,1.6µM,–,–,–,?
CCO/C(=C/c1sc2ccc(OC)cc2[n+]1CCCS(=O)(=O)[O-])CC,–,–,–,?,–
Nc1cc(C(=O)OCC(=O)NNC(=O)c2cccs2)ccc1Cl,·,–,·,·,·
CC(=O)Nc1ccc(/C(C)=N/Nc2nc(Nc3cccc4ccccc34)nc(N3CCOCC3)n2)cc1,5.6µM,–,–,–,11µM
CCC(C)NC(=S)Nc1ccc(C(=O)OC)cc1 (stereo not drawn),7.08µM,–,–,–,?
SMILES,RORg inh,PLK1 PBD block,ALDH1A1 block,Sfp inh,Gal4-VP16 FLuc
CC(c1ccc(F)cc1)n1c(-c2cccs2)n[nH]c1=S (stereo not drawn),2.8µM,–,?,?,10µM
CC(=O)NC(c1ccccc1)c1nc(-c2cc3ccccc3o2)cs1 (stereo not drawn),·,–,·,·,·
Cc1ccn2c(C(C)O)nnc2c1 (stereo not drawn),·,–,·,·,·
CCOC(=O)c1c(C)c(C(=O)NCc2ccco2)c(C)n1Cc1ccccc1,–,27µM,–,–,–
Cc1ccccc1OCC(=O)Nc1ccc(Cc2ccncc2)cc1,?,–,?,–,10µM
COc1cc([N+](=O)[O-])ccc1NC(=O)CSc1nnc(C)c(C)n1,–,–,–,–,–
C/C=C/c1ccc2c(c1)O[C@H](CN(C)CC1CCOCC1)[C@@H](C)CN([C@H](C)CO)S2(=O)=O,·,–,·,·,·
CCn1c2ccccc2c2nc3cc(S(=O)(=O)N4CCOCC4)ccc3nc21,–,0.67µM,1µM,6.3µM,–
CCC(Sc1ccc2nnc(-c3ccc(F)cc3)n2n1)C(=O)OC (stereo not drawn),20µM,–,?,–,–
CC(C)(C)C(=O)NNC(=O)c1cnccn1,–,–,·,79µM,–
O=C(O)c1c(Cl)c(Cl)c(Cl)c(Cl)c1C(=O)Nc1ccc2cn[nH]c2c1,·,·,–[13.5 µM],·,·
O=C(NC1CCCCCC1)c1c(O)c2ccccc2[nH]c1=O,–,–,–,–,–
CCOc1ccc(NC(=O)CSc2nnc(CNC(=O)c3cccs3)o2)cc1,–,–,·,–,–
O=C(O)CCC/C=C\C/C=C\C=C\[C@@H](O)C/C=C\CCCCCO,–,·,–,–,–
Cc1cc(C)c(NC(=S)NC(NC(=O)c2ccccc2)C(Cl)(Cl)Cl)c(C)c1 (stereo not drawn),20µM,–,–,–,?
Cc1cccc(N2CCN(C(=O)c3ccc4c(c3)NC(=O)C(CSCc3cccc(F)c3)N4)CC2C)c1 (stereo not drawn),–,?,·,56.2µM,–
Fc1ccc(-c2n[nH]c(=S)n2-c2ccc3c(c2)OCCO3)cc1,13µM,–,–,?,–
COC(=O)c1ccc(C(NC(=O)OCc2ccccc2)/C(C)=C/[C@@H](C)C(=O)NCc2cccnc2)cc1 (stereo partly drawn),?,·,–,–,–
O=C(Nc1cc(S(=O)(=O)Nc2ccc(Cl)cc2)ccc1N1CCCCC1)c1ccc(F)cc1Cl,?,9.5µM,32µM,?,–
COc1ccc(NC(=S)Nc2ccccc2)cc1,?,–,–[13.5 µM],–,?
C=CCOc1ccccc1/C=c1\sc2nc(=O)c(C)nn2c1=O,–,?,22µM,?,–
Cc1cc(C)cc(NC(=O)CSc2nc3[nH]ncc3c(=O)[nH]2)c1,–,–,–,–,–
CC1Cc2ccccc2N1C(=O)CNc1ccccc1N1CCCCC1 (stereo not drawn),–,–,13µM,–,–
CCOC(=O)c1c(NC(=O)CNCC(O)CO)sc(C)c1C (stereo not drawn),–,–,–,–,–
O=C(NNC(=O)c1cccc(S(=O)(=O)N2CCCCC2)c1)c1ccccc1,·,–,·,·,·
CCNc1nc(-c2sc(NC(=O)C(C)(C)C)nc2C)c(-n2cc(-c3ccccc3)nn2)s1,·,–,·,·,·
COc1cc(S(=O)(=O)NC2CCSc3ccccc32)ccc1NC(C)=O (stereo not drawn),–,–,·,–,–
Cc1csc(Nc2nc(N)c(C(=O)Nc3cc(Cl)ccc3F)o2)n1,–,–,·,–,–
Cc1cc(Sc2nnc(/N=C/N(C)C)s2)c2ccccc2n1,8.9µM,–,–,–,?
COc1ccc(OC)c(NC(=O)CSc2nnc(CNc3ccc(F)cc3)o2)c1,–,–,–,–,–
